Measurements as given in PubChem BioAssay (NCATS).
Results filed as inconclusive are left out. A number with no mark means an inactive call. Calls of active or inactive are those of the source. Calls follow the shape of the dose curve; as a rule, active = well fitted inhibition curve with a large enough effect; inconclusive = small, poorly fitted or top-dose-only effect; inactive = no such curve, though single readings can be large or run the other way. Where a SMILES comes first, the peptide text is derived from it. [ ]: non-standard residue; d: D form. ξ: configuration not given here. ξLac(3-iPr) = CC(C)CC(O)C(=O)O; NMeV = CN[CH](C(=O)O)C(C)C; βAla = NCCC(=O)O

test system: Zika virus NS2B-NS3 protease (linked construct); assay: Primary screen NINDS Rhodamine qHTS for Zika virus inhibitors (AID 1347160); settings: purified NS2B-NS3 protease, Rhodamine110 substrate fluorescence; series mostly up to 57.1 µM; activity change, negative = inhibition: at the top concentration; also: nearly all actives have a fitted effect of over 55% in size
Procedure, shortened: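 Single-chain NS2B-NS3 protease, 25 nM, pH 8.0; compounds preincubated 15 min. Activity: Rhodamine110 release from 1.5 microM substrate over 15 min, room temperature, data fitted to 4-parameter Hill.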
% is scaled to controls: 0 for no effect and ±100 for the full control effect.

Row | SMILES | outcome | activity change, negative = inhibition
1 | CCc1cccc(CC)c1NC(=O)c1nn(C)c2c1CCc1cnc(Nc3ccc(C(=O)NC4CCN(C)CC4)cc3OC(F)(F)F)nc1-2 | inactive [at 33.1 µM] | 
2 | CC(=O)O[C@H]1CC[C@@]2(C)C(CC[C@@H](C)[C@]23Cc2c(O)cc4c(c2O3)CN([C@@H](CCC(=O)O)C(=O)O)C4=O)C1(C)C (stereo not given in full) | inactive [at 33.1 µM] | 
3 | O=C1NC(Cc2ccccc2)C(=O)N2CCCC12 (stereo not given) |  | -12.9%
4 | N[C@@]1(C(=O)O)CC[C@H]2[C@H](C(=O)O)[C@H]21 | inactive | 
5 | C[C@@H]1CC[C@]2(C(=O)O)CC[C@]3(C)C(=CCC4[C@@]5(C)C[C@@H](O)[C@H](O)[C@@](C)(CO)C5CC[C@]43C)C2[C@]1(C)O (stereo not given in full) |  | -17.5% [at 33.1 µM]
6 | O=C(Nc1ccccc1)N1CCN(Cc2ccc3ccccc3n2)CC1 |  | 21.3%
7 | CCOCc1cc(OC)c(-c2ccc(C[C@H](NC(=O)c3c(F)cccc3F)C(=O)O)cc2)c(OC)c1 |  | 11%
8 | C=C1C[C@]23C[C@H]1CC[C@H]2[C@]1(C)CCC[C@@](C)(C(=O)O)[C@H]1[C@@H]3C(=O)O |  | -25.9% [at 33.1 µM]
9 | CCCCOC(=O)NC(=O)C1c2ccccc2Oc2ccccc21 |  | -9.32%
10 | CC(C)C[C@H](CC(=O)NO)C(=O)N[C@H](C(=O)N[C@@H](C)C(=O)NCCN)C(C)(C)C |  | -11.4% [at 10.7 µM]
11 | N#C[C@@H]1C[C@H](F)CN1C(=O)CNC1[C@H]2CN(C(=O)c3ccc(F)cc3)C[C@@H]12 (stereo not given in full) |  | 5.11%
12 | CC(C)CC1OC(=O)C2CCCN2C(=O)CCNC(=O)C(Cc2ccccc2)NC(=O)C(C(C)C)N(C)C(=O)C(C(C)C)N(C)C1=O (stereo not given) (cyclo([ξLac(3-iPr)][NMeV][NMeV]F[βAla]P); configuration not given here) |  | 19.5% [at 15.1 µM]
13 | COc1c(Nc2ncc(Cl)c(N[C@H]3[C@@H](C(N)=O)[C@@H]4C=C[C@H]3C4)n2)ccc2c1CC[C@@H](N1CCOCC1)CC2 |  | 43.3%
14 | CC1CC2OC3(OC2C(C)(C)O)C1C1(C)CCC24CC25CCC(O[C@@H]2OC[C@@H](O)[C@H](O)[C@H]2O)C(C)(C)C5CC=C4C1(C)C3O (stereo not given in full) |  | -5.56% [at 15.1 µM]
15 | CC1CC[C@]2(C(=O)O)CC[C@]3(C(=O)O)C(=CCC4[C@@]5(C)CC[C@H](OC6OC(C)C(O)C(OC7OC(CO)C(O)C(O)C7O)C6O)C(C)(C)C5CC[C@]43C)C2C1C (stereo not given in full) |  | -27.6% [at 15.1 µM]
16 | C=C(CO[C@@H]1O[C@H](CO[C@@H]2OC[C@](O)(CO)[C@H]2O)[C@@H](O)[C@H](O)[C@H]1O)C1Cc2cc(C(C)=O)ccc2O1 (stereo not given in full) |  | -5.28% [at 33.1 µM]
17 | CCCn1c(=O)c2[nH]c(-c3ccc(OCC(=O)O)cc3)nc2n(CCC)c1=O | inactive | 
18 | COc1cc(O)c2c(c1)C1=CC(O)C(O)CC1(C)OC2=O (stereo not given) | inactive | 
19 | CC/C=C/CC1=C(CCCCC(CCC(=O)O)OC(C)=O)CCC1=O (stereo not given) | inactive [at 33.1 µM] | 
20 | CC(/C=C/C1=CC2=CC(=O)C(C)(O)C(O)C2=CO1)=C\C(C)CCO (stereo not given) | inactive [at 33.1 µM] | 
21 | CC(C)CC1NC(=O)C(C)NC(=O)C(CC(C)C)OC(=O)CCCNC1=O (stereo not given) |  | -23.7% [at 33.1 µM]
22 | COc1ccc(/C=C/C(=O)O[C@@H]2[C@@H](O)[C@H](C)O[C@@H](O[C@H]3[C@@H]4C=CO[C@@H](O[C@H]5O[C@@H](CO)[C@H](O)[C@@H](O)[C@@H]5O)[C@@H]4[C@@]4(CO)O[C@@H]34)[C@@H]2OC(C)=O)cc1 |  | -7.47% [at 15.1 µM]
23 | CC1(C)CCCC2(C)C1CC(=O)C13CC(CCC12)C(O)(CO)C3 (stereo not given) |  | -18.5% [at 33.1 µM]
24 | O=C(c1cc2c(cc1F)OC(c1ccc(F)cc1)(c1ccc(Cl)cc1Cl)O2)N1CCOCC1 (stereo not given) | inactive | 
25 | C=C1C[C@]23C[C@H]1[C@@H](O)C[C@H]2[C@@]12C=C[C@H](O)[C@@](C)(C(=O)O1)[C@H]2[C@@H]3C(=O)O | inactive [at 33.1 µM] | 
26 | CC1OC(O[C@H]2CC[C@@]3(C)C(CC[C@]4(C)C3CC=C3C5CC(C)(C)CC[C@]5(C(=O)OC5OC(CO)C(OC6OC(COC7OCC(O)C(O)C7O)C(O)C(O)C6O)C(O)C5O)CC[C@]34C)C2(C)C)C(O)C(O)C1OC1OCC(OC2OCC(O)C(O)C2O)C(O)C1O (stereo not given in full) |  | -22.7% [at 10.7 µM]
27 | Cc1cc2c(c(=O)[nH]1)OC(C(O)CC(C)C)O2 (stereo not given) |  | -18.4%
28 | COC(=O)C1=CO[C@@H](O[C@@H]2O[C@H](CO[C@@H]3O[C@H](COC(=O)/C=C/c4cc(OC)c(O)c(OC)c4)[C@@H](O)[C@H](O)[C@H]3O)[C@@H](O)[C@H](O)[C@H]2O)[C@@H]2C(CO)=CC[C@H]12 |  | -2.01% [at 15.1 µM]
29 | COC(=O)C[C@H]1[C@]2(C)C3=C(C)[C@H](c4ccoc4)C[C@H]3O[C@@H]2[C@H](OC(C)=O)C2[C@](C)(C(=O)OC)C=CC(=O)[C@@]21C (stereo not given in full) |  | -27% [at 33.1 µM]
30 | Clc1cc2c(NC3CCCC3)nnc(-c3ccncc3)c2cc1Cl |  | -40.4% [at 15.1 µM]
